Our source for the Potency values is PubChem BioAssay (NCATS).

Molecules are shown by their SMILES. Records with an inconclusive call do not appear. Calls of active or inactive are those of the source. The call rests on the fitted dose curve; in most records, active means well fitted curve in the direction sought with a large enough effect; inconclusive means small, poorly fitted or top-dose-only effect, or another doubt; inactive means no such curve, though single readings can be large; an effect the other way counts as inactive or inconclusive.

The nature of experiment [1]: P-glycoprotein substrates identified in KB-3-1 adenocarcinoma cell line, qHTS therapeutic library screen (AID 1346986). Further: nearly all actives have a fitted effect of over 60% in size.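 Further: potency is for cytotoxicity meaning loss of cell viability.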 The gist of the method: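 Dose-response cytotoxicity, KB-3-1 vs P-gp-high KB-8-5-11, no colchicine in assay medium. Read: CellTiter-Glo at 72 h.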
In general terms: Quantitative high-throughput screening tests each substance at several concentrations.

Experiment [2] can be described thus: P-glycoprotein substrates identified in KB-8-5-11 adenocarcinoma cell line, qHTS therapeutic library screen (AID 1346987). Further: nearly all actives have a fitted effect of over 65% in size. The gist of the method:
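Human cervical adenocarcinoma KB-8-5-11 cells, selected in colchicine to over-express P-gp and assayed without it, were exposed for 72 h to titrated compounds. An ATP-based luminescent viability signal gave AC50.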

The next experiment has as its target Furin (Homo sapiens) (UniProt P09958). In words: Furin counterscreen qHTS for Zika virus inhibitors (AID 1347149). Further: nearly all actives have a fitted effect of over 70% in size. Put shortly: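 Counterscreen measures cleavage of 2 microM BOC-RVRR-AMC, below its ~15 microM Km, by 5 nM full-length human furin at pH 7.0 after a 15-min compound preincubation. Inhibition derives from the 15-min fluorescence increase at 37C.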
Background: A counterscreen serves to expose hits that act by an unwanted route or on another target.

Experiment [3] relates to Zika virus NS2B-NS3 protease (linked construct). In words: Confirmatory screen NINDS AMC qHTS for Zika virus inhibitors (AID 1347152). Further: nearly all actives have a fitted effect of over 70% in size. Put shortly:
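Linked NS2B-NS3 protease, 1 nM, in 10 mM Tris-HCl pH 8.0, 0.01% Tween 20; compounds preincubated 15 min at room temperature. Nle-KRR-AMC 10 microM (Km 18.3 µM); 15-min fluorescence change (340/450 nm) fitted to 4-parameter Hill.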

For experiment [4], the system named is Zika virus NS2B-NS3 protease (unlinked complex). In words: Confirmatory screen GU AMC qHTS for Zika virus inhibitors (AID 1347153).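 Further: enzyme at 25 nM with substrate at 10 µM below its Km of 18.3 µM; nearly all actives have a fitted effect of over 70% in size.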 To be noted: Recombinant NS2B-NS3 protease, AMC substrate fluorescence. The gist of the method: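 Unlinked NS2B-NS3 complex (25 nM) in 10 mM Tris-HCl pH 8.0, 0.01% Tween 20 preincubated 15 min with compound, then 10 microM Bz-Nle-KRR-AMC (Km 18.3 µM). Fluorescence change over 15 min, normalized, Hill-fitted.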
Potency means the concentration at half of the fitted maximal effect.

Furin (Homo sapiens), sequence (P09958 whole entry, looked up): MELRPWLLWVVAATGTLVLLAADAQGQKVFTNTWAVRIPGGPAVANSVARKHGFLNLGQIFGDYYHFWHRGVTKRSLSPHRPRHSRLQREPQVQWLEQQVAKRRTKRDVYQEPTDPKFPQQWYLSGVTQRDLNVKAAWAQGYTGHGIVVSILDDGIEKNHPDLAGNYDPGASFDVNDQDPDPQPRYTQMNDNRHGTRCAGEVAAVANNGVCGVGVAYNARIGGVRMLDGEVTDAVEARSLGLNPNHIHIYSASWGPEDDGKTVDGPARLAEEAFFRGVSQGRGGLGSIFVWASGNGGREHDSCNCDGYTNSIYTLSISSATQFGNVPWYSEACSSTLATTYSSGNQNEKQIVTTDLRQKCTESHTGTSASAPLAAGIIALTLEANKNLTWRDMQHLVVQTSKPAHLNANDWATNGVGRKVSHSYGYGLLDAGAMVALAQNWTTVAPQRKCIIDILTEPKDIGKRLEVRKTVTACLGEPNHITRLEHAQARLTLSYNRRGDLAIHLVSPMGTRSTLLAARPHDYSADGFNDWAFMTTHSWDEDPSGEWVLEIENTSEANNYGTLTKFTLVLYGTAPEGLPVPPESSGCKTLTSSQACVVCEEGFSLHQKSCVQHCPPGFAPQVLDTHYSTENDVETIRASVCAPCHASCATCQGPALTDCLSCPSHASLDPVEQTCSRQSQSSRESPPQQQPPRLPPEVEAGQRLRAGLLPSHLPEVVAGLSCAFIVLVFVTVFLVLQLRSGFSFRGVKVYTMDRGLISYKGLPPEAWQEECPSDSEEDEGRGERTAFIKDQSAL

In the case of `COc1cccc(CN(C(=O)CC(C)(C)C)[C@H]2C[C@H](C(=O)N3CCNCC3)N(Cc3ccc4c(c3)OCO4)C2)c1`, the Potency entry in experiment [1] and in experiment [2] was “inactive” each time.

Consider `Cc1[nH]c2ccccc2c1CCNC(=O)c1cccs1`, for which the Potency result in experiment [1] and in experiment [2] was “inactive” in each case.

`CN(C)c1cccc(Oc2cnc(Nc3cccc(O)c3)nc2)c1`: the Potency result in experiment [1] and in experiment [2] was “inactive” each time.

In the case of `O=C(O)c1cc(N(Cc2ccc(C3CCCCC3)cc2)C(=O)c2ccc(Oc3ccccc3)cc2)ccc1O`, the Potency result in experiment [1] and in experiment [2] was “inactive” in each case. Moreover, the Potency is 15.6 µM (active) with Furin (Homo sapiens), 12.4 µM (active) in experiment [3] and 9.87 µM (active) in experiment [4].

For the molecule `CCN1CCN(Cc2ccc(NC(=O)c3ccc(C)c(Oc4ccnc5[nH]ccc45)c3)cc2C(F)(F)F)CC1`, the Potency in experiment [1] was 16.4 µM (active); in experiment [2], 10.1 µM (active).

Regarding `COc1cc(/C=C2\CC[C@H]3COC[C@@H](c4cc(F)c(F)c(F)c4)N3C2=O)ccc1-n1cnc(C)c1`, the Potency entry in experiment [1] and in experiment [2] was “inactive” in each case.

`COc1ccc(S(=O)(=O)N2CCC[C@H]2C(=O)Nc2cc(C)cc(C)c2)cc1`: the Potency result in experiment [1] and in experiment [2] was “inactive” in each case.

For `C=C1CC[C@@H]2[C@](C)(CO)[C@H](O)CC[C@@]2(C)[C@@H]1CC(O)C1=CCOC1=O` (stereo not given in full), the Potency entry in experiment [1] and in experiment [2] was “inactive” in each case.

Regarding `COc1cccc(-c2cc(F)ccc2C2Cc3nc(N)nc(C)c3C(=O)N2)n1` (stereo not given), the Potency in experiment [2] is 0.0259 µM (active).

As to `CC(C)(CO)c1cc2cc(NC(=O)C3(c4ccc5c(c4)OC(F)(F)O5)CC3)c(F)cc2n1CC(O)CO` (stereo not given), the Potency entry in experiment [1] and in experiment [2] was “inactive” each time.

`c1cc(-c2cnn3cc(-c4ccc(N5CCNCC5)cc4)cnc23)c2cccnc2c1`: the Potency in experiment [2] was 5.17 µM (active).

On to `C=CC(=O)N1CCC(Oc2cc3c(Nc4ccc(Cl)c(Cl)c4F)ncnc3cc2OC)CC1`, for which the figures for the Potency in experiment [1] and in experiment [2] were 13 µM (active) and 11.6 µM (active), respectively.
